Experimental findings from PubChem BioAssay (Tox21) are described below.

“And” between values parts separate entries of the source, which are not always exact repeats. Equal values may be shown once. More than one record can exist for a structure, and the calls need not agree. The source made the active and inactive calls. Unless noted, the call rests on the fitted dose curve; in most records, active means well fitted curve in the direction sought with a large enough effect in the repeat runs; inconclusive means weak or mixed curves; inactive means no such curve, though single readings can be large; an effect the other way counts as inactive or inconclusive.

In assay [1] the test system is thyroid hormone receptor (rat, GH3 cells). Put plainly: qHTS assay to identify small molecule agonists of the thyroid receptor (TR) signaling pathway (AID 743066; calls by dose curve). On the technique in general: qHTS replaces the single test concentration by a dilution series.
A short description of assay [2]: qHTS assay to identify small molecule antagonists of the estrogen receptor alpha (ER-alpha) signaling pathway - cell viability counter screen (AID 743074; calls by dose curve;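 further: HEK293 cells carrying ER-alpha-UAS-bla reporter stimulated with 17beta-estradiol; nearly all actives have a fitted effect of over 45% in size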).
The target of assay [3] is Estrogen receptor (Homo sapiens) (UniProt P03372). Put plainly: qHTS assay to identify small molecule agonists of the estrogen receptor alpha (ER-alpha) signaling pathway (AID 743075; calls by dose curve; further: potency means the concentration at half of the fitted maximal effect).
The target is the same in assay [4]. Put plainly: qHTS assay to identify small molecule agonists of the estrogen receptor alpha (ER-alpha) signaling pathway using the BG1 cell line (AID 743079). Further: nearly all actives have a fitted effect of over 20% in size. Further: potency means the concentration at half of the fitted maximal effect. The following applies: BG1Luc4E2 cells, ERE-luciferase agonist, 22 h; activation: at 70.3 µM (top of the series).
Assay [5] can be described thus: qHTS assay to identify small molecule antagonists of the estrogen receptor alpha (ER-alpha) signaling pathway using the BG1 cell line (AID 743080; calls by dose curve;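 further: BG1 cells stimulated with 17beta-estradiol alongside compound; nearly all actives have a fitted effect of over 25% in size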; further: potency means the concentration at half of the fitted maximal effect). An outline of the steps:
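Endogenous full-length ER-alpha in BG1-Luc-4E2 cells drives a stably integrated 4×ERE luciferase gene; compounds were tested against 17beta-estradiol over 21.5 h, with luminescence and multiplexed viability fluorescence recorded.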

Assay [6] is described as follows: qHTS assay to identify small molecule antagonists of the estrogen receptor alpha (ER-alpha) signaling pathway using the BG1 cell line - cell viability counter screen (AID 743081).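 Further: compound given together with 17beta-estradiol as the ER stimulus; nearly all actives have a fitted effect of over 45% in size.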
The target of another assay is Aromatase (Homo sapiens) (UniProt P11511). Put plainly: qHTS assay to identify aromatase inhibitors (AID 743083). Further: nearly all actives have a fitted effect of over 55% in size. Further: potency means the concentration at half of the fitted maximal effect.
The nature of assay [7]: qHTS assay to identify aromatase inhibitors - cell viability counter screen (AID 743084).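 Further: cells stimulated with testosterone during compound exposure; nearly all actives have a fitted effect of over 55% in size.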
Assay [8] deals with Estrogen receptor (Homo sapiens) (UniProt P03372). Put plainly: qHTS assay to identify small molecule antagonists of the estrogen receptor alpha (ER-alpha) signaling pathway (AID 743069; active means well fitted curve in the direction sought with a large enough effect in the signal ratio in the repeat runs, not every such curve was filed as active; inconclusive means weak or mixed curves, or effect the other way; inactive means no such curve, though single readings can be large or run the other way; the % refers to the signal ratio; further: potency means the concentration at half of the fitted maximal effect). A digest of the protocol: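 Compound effects are measured against 17beta-estradiol stimulation in HEK293 cells with a UAS-controlled beta-lactamase reporter for ER-alpha. Exposure lasts 18 hr at 37C; LiveBLAzer B/G FRET substrate follows for 2 hr at room temperature.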
On the % scale 0 is the no-effect control and ±100 the full control effect.

Chain of Estrogen receptor (Homo sapiens) (P03372 whole entry, looked up): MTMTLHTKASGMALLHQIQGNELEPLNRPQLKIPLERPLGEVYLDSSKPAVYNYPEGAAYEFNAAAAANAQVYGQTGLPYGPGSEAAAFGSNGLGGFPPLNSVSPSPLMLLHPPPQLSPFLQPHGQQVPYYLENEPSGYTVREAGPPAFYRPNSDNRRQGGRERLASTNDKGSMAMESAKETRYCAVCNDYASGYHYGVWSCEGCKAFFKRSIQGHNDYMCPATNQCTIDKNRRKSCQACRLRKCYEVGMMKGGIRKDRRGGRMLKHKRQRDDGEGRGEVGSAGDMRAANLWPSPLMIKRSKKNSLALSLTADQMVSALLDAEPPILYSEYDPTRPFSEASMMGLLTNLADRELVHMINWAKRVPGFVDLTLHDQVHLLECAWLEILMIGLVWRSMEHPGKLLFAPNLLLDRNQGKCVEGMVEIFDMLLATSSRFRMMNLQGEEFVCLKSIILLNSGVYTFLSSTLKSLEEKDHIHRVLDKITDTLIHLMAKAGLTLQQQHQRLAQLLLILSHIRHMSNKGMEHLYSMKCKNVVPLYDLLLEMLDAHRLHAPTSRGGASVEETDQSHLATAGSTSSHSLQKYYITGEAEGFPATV
Chain of Aromatase (Homo sapiens) (P11511 whole entry, looked up): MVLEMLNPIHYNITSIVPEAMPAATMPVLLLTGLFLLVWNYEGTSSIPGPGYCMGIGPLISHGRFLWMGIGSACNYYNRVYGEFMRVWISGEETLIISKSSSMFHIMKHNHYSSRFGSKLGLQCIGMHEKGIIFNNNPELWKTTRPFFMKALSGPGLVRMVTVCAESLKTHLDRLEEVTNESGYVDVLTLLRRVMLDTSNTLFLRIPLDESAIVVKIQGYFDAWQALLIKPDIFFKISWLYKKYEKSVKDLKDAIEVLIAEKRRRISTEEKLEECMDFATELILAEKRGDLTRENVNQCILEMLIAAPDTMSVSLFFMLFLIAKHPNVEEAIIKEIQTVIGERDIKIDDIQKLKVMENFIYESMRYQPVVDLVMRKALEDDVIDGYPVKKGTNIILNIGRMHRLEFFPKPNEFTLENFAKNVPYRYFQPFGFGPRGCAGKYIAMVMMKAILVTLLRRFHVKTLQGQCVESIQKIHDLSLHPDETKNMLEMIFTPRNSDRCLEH

In the case of `C/C=C(/C(=C/C)c1ccc(O)cc1)c1ccc(O)cc1`, the compound was classed as inactive in assay [1]. Also, the Potency entry (in assay [2]; in [5]; in assay [6]; in the assay with Aromatase (Homo sapiens); in assay [7]) was “inactive” each time. The Potency in [3] is 0.0006 µM [inconclusive] (active); in assay [4], 0.0003 µM (active).

On to `Cc1[nH]cnc1CN1CCc2c(c3ccccc3n2C)C1=O`, for which the Potency result (in [2]; in assay [6]; with Aromatase (Homo sapiens); in assay [7]) was “inactive” throughout.

Consider `Cc1ccc(Cl)c(Nc2ccccc2C(=O)O)c1Cl`, for which the outcome in [1] was inactive. Besides, the Potency result (in assay [3]; in assay [4]; in assay [5]; in assay [6]; with Aromatase (Homo sapiens); in assay [7]) was “inactive” in each case.

Turning to `C[C@]12CC[C@@H]3c4ccc(O)cc4CC[C@H]3[C@@H]1CC[C@@H]2OC(=O)CCC1CCCC1`, in assay [1], the call was inactive. Moreover, the Potency entry in assay [2], in assay [6] and in assay [7] was “inactive” in each case. The Potency in assay [3] was 1.2 nM [inconclusive] (active) and 0.5 nM [inconclusive] (active); in the assay with Aromatase (Homo sapiens), “inactive and 61.1 µM (active)”. Besides, the activation in [4] was 60.2% (active) and 48.5% (active) and 30.3% (active).

On to `CCCCCC[C@@H](O)C/C=C\CCCCCCCC(=O)O`, for which the compound was classed as inactive in [1]. In addition, the Potency result (in assay [2]; in assay [6]; in the assay with Aromatase (Homo sapiens); in assay [7]) was “inactive” throughout.

Regarding `O=C(CCc1ccc(O)cc1)c1c(O)cc(O)cc1O`, the compound was called inactive in [1]. Moreover, the values for the Potency in [3] and in assay [4] were 14.1 µM [inconclusive] (active) and 4.96 µM (active), respectively. Further, the Potency result in assay [5], in assay [6] and in assay [7] was “inactive” in each case.

For `COc1ccccc1N1CCN(CC(O)COc2cccc3ccccc23)CC1` (stereo unspecified), the call in assay [1] was inactive. Further, the Potency result (in [2]; in assay [6]; with Aromatase (Homo sapiens); in assay [7]) was “inactive” throughout.

`O=[N+]([O-])c1ccc(Nc2ccc(Nc3ccccc3)c(S(=O)(=O)O)c2)c([N+](=O)[O-])c1`: in [1], the result was inactive. The Potency result (in assay [2]; with Aromatase (Homo sapiens)) was “inactive” throughout.

On to `Oc1c(I)cc(I)c2cccnc12`, for which the Potency in [8] was 6.01 µM [cytotoxic] (active). Also, the Potency result (in [3]; in assay [4]; in assay [6]; in the assay with Aromatase (Homo sapiens); in [7]) was “inactive” each time.

For `O=C(O)c1ccc(OCCCOc2ccc(C(=O)O)cc2)cc1`, the Potency entry (in [2]; in assay [6]; with Aromatase (Homo sapiens); in assay [7]) was “inactive” each time.

For the compound `O=C1CCCCCCCCCCOCCCCO1`, the result in assay [1] was inactive. For the same compound, the Potency result in assay [2], in [6] and in [7] was “inactive” in each case.

For `Oc1cccc(Nc2ccccc2)c1`, the call in assay [1] was inactive. In addition, the Potency in [3] is 57.6 µM [activator] (active); in [4], 25.4 µM (active). Also, the Potency result (with Aromatase (Homo sapiens); in assay [7]) was “inactive” in each case.

Take `CCCCCCCC/C=C\CCCCCCCCCCCC(=O)O`: the Potency result (in [8]; in assay [2]; in [3]; in assay [5]; in [6]; with Aromatase (Homo sapiens)) was “inactive” in each case. In addition, in assay [7], the Potency result was “inactive”.

For the compound `CCCC(C(=O)OCCN(CC)CC)(c1ccccc1)c1ccccc1`, the Potency entry in [8], in assay [2], in assay [3] and in assay [4] was “inactive” in each case.

As for `CCCCCCCCC(CCCCCC)C(=O)O` (stereo unspecified), the result in assay [1] was inactive. For the same compound, the Potency entry in assay [2] and in assay [6] was “inactive” throughout.

As for `OC(CCN1CCCC1)(c1ccccc1)C1CCCCC1` (stereo unspecified), in [1], the result was inactive. Further, the Potency result (in assay [2]; in [6]; in the assay with Aromatase (Homo sapiens); in assay [7]) was “inactive” throughout.

In the case of `CC(=O)[C@H]1[C@H](C#N)C[C@H]2[C@@H]3CC=C4C[C@@H](O)CC[C@]4(C)[C@H]3CC[C@@]21C`, in assay [1], the compound was classed as inactive. Also, the Potency result (in [2]; in assay [3]; in [5]; in assay [6]; in the assay with Aromatase (Homo sapiens); in assay [7]) was “inactive” each time.

For `CC(=O)OCC(=O)NCCCOc1cccc(CN2CCCCC2)c1`, the Potency entry (in [2]; in assay [6]; with Aromatase (Homo sapiens); in [7]) was “inactive” throughout.

In the case of `CCCCCCCCOc1ccc(C(=O)O)cc1`, the result in assay [1] was inactive. The Potency entry in assay [2], in assay [6] and in assay [7] was “inactive” each time.

With `O=C1c2ccccc2C(=O)C1c1ccc(Br)cc1`, the Potency result in [8], in assay [2], in [3], in assay [4], in assay [5] and in [6] was “inactive” in each case. In addition, the Potency entry (with Aromatase (Homo sapiens); in assay [7]) was “inactive” throughout.

For `COC(=O)CS`, the Potency result (in [8]; in assay [2]; in [3]; in [4]; in assay [6]; in the assay with Aromatase (Homo sapiens)) was “inactive” throughout. Also, the Potency result in assay [7] was “inactive”.

For `O=C1Cc2ccccc2N1c1c(Cl)cccc1Cl`, the outcome in assay [1] was inactive. Also, the Potency result (in assay [2]; in assay [6]; with Aromatase (Homo sapiens); in assay [7]) was “inactive” throughout. The Potency was 43.6 µM [inconclusive] (active) in [3], 10.9 µM (active) in assay [4] and 68.6 µM (active) in assay [5].

`O=C(O)C[C@H](NC(=O)OCc1ccccc1)C(=O)O`: the Potency result in assay [8], in assay [2], in assay [3], in assay [4], in [5] and in assay [6] was “inactive” throughout. Moreover, the Potency entry (in the assay with Aromatase (Homo sapiens); in [7]) was “inactive” throughout.

Consider `C=CCc1ccccc1OCC(O)CNC(C)C` (stereo unspecified), for which the outcome in assay [1] was inactive. Also, the Potency result (in assay [2]; in assay [6]; with Aromatase (Homo sapiens); in assay [7]) was “inactive” in each case.

`O=c1c(O)c(-c2ccc(O)cc2)oc2cc(O)cc(O)c12`: the result in assay [1] was inactive. The Potency result in assay [2], in [6] and in assay [7] was “inactive” in each case.

Consider `CCC(=O)OC`, for which the Potency entry in [8], in [2], in [3], in [4], in [5] and in [6] was “inactive” in each case. In addition, the Potency result (in the assay with Aromatase (Homo sapiens); in assay [7]) was “inactive” each time.

As to `CC(C)C(O)(c1ccc(OC(F)(F)F)cc1)c1cncnc1` (stereo unspecified), the compound was called inactive in assay [1]. Further, the Potency result (in assay [2]; in [6]; with Aromatase (Homo sapiens); in [7]) was “inactive” throughout.
